# Data published in PubChem BioAssay AID2315 (National Center for Advancing Translational Sciences (NCATS), 2010).
# Several values for one entry are separate records, joined by “and”; a condition that tells them apart may be missing. Equal entries are not always repeated. Out of some 290,000 compounds screened, about 27,000 (9.3%) were called active. For the sample, actives were picked, then their nearest neighbours and some compounds at random. A number with no mark means an inactive call. Cut-off read from the data, not from the text of the source: active = inhibition mostly above about 28% (no sharp cut-off); inactive = mostly below about 43%.
# Assay: A qHTS for Small Molecule Inhibitors of Shiga Toxin; note: 0% is about no effect
# Details: Vero cells, Shiga toxin protein synthesis inhibition reporter; at 38.7 µM, stronger effect = higher value
row,SMILES,inhibition
1,Cc1nc(COc2cc3oc(=O)cc(C)c3cc2Cl)cs1,2.94%
2,CC1CCN(c2oc(-c3ccccc3F)nc2C#N)CC1,69.1% (active)
3,COc1ccc(CNc2cc(C)cc(C)c2)cc1OC,-14.7%
4,O=C(Cn1nnc(-c2ccccc2)n1)NCc1ccccc1,-10.9%
5,CN1CCN(/N=C/c2ccc(-c3ccc([N+](=O)[O-])cc3)o2)CC1,46.8% (active)
6,CCN1C(=O)c2cccc3c(S(=O)(=O)Nc4ccccc4O)ccc1c23,34.3%
7,CCOc1ccc(CN2CCN(CCCc3ccccc3)C(CCO)C2)cc1 (centres undefined),1.09%
8,COc1ccc(C(=O)n2nc(C)c(Br)c2C)cc1OC,1.86%
9,CCn1c(SCC(=O)NC2CCCC2)nnc1-c1ccoc1C,-5.62%
10,c1ccc(-c2cnc(CN3CCN(c4ccccc4)CC3)o2)cc1,-3.91%
11,COc1cc(Cl)c(C)cc1NC(=O)CN1CCCCCC1,14.2%
12,O=C(c1cccs1)N1CCC(c2nc3ccccc3s2)CC1,18.9%
13,O=C(Cc1cccc2ccccc12)Nc1ccc2oc(-c3ccccc3)nc2c1,74.8% (active)
14,COc1cccc(CNC(=O)C2CCCN(S(=O)(=O)N3CC(C)CC(C)C3)C2)c1 (centres undefined),-1.73%
15,FC(F)(F)c1nnc2c3ccccc3c(Cl)nn12,5.58%
16,COc1cc(NC(=O)c2cccnc2SC)cc(OC)c1,10.8%
17,CN(C)CCNC(=O)c1[nH]nc2c1CCc1ccccc1-2,35.7%
18,O=C(Cn1cnc2ccccc21)N/N=C/c1ccco1,15.9%
19,CC(=O)Nc1ccc(Nc2ncnc3c2nnn3Cc2ccccc2Cl)cc1,-4.64%
20,Cc1ccc2c(cnn2C(=O)CCC(=O)NC2CCCC2)c1,1.95%
21,COc1cccc(NC(=O)C(C)Oc2ccccc2)c1 (centres undefined),-3.55%
22,Cc1ccc2cc3cc(C(=O)N4CCCCCC4)oc3nc2c1,88.9% (active)
23,CN(C(=O)C1CCN(c2ncnc3c2nc2n3CCCCC2)CC1)C1CCCCC1,-2.24%
24,O=C(CN1CCN(S(=O)(=O)c2cc(Cl)ccc2Cl)CC1)c1ccc(O)c(O)c1,-3.28%
25,Cc1ccc(Cc2cnc(NC(=O)/C(C#N)=C/c3ccc(-c4cccc([N+](=O)[O-])c4)o3)s2)cc1,19.7%

row,SMILES,inhibition
1,Cc1onc(C(=O)Nc2ccc3c(c2)OCO3)c1[N+](=O)[O-],62.7% (active)
2,Brc1ccccc1C1N=C(c2ccccc2)NO1 (centres undefined),85.7% (active)
3,Cc1nn(C)c(C(=O)NNC(=S)NC2CCCCC2)c1Cl,14.6%
4,O=C(CN1CCN(c2ccc(F)cc2)CC1)Nc1ccccc1,-6.95%
5,CCCOC(=O)Cc1c(O)c2ccccc2[nH]c1=O,2.32%
6,Cc1ccc2nc(-c3ccc(Br)cc3)cn2c1,23.9% (active)
7,Cc1cccc(N2CCN(S(=O)(=O)c3ccc(-c4cc(C)no4)s3)CC2C)c1 (centres undefined),-9.9%
8,COc1ccc2nc(NC(=O)NC3CCCCC3)sc2c1,96.4% (active)
9,CCCCCOC(=O)NCCOC(=O)Nc1ccc(C(=O)OCC)cc1,-13.5%
10,CC(C)=CCCC1(C)C=Cc2c(ccc3c2[nH]c2cc(O)c(C)cc23)O1 (centres undefined),23.1%
11,CCOc1ccccc1N1C(=O)CC(Sc2nccc(C)n2)C1=O (centres undefined),10.8%
12,COc1cccc(CNC(=O)C2CCCN(c3ncnc4c3nc3n4CCCCC3)C2)c1 (centres undefined),-3.2%
13,COc1cc(OC)c(NS(=O)(=O)c2cn(C)cn2)cc1Cl,11.1%
14,O=C(Oc1cccc(NC2=NS(=O)(=O)c3ccccc32)c1)c1ccncc1,2.4%
15,C=CCNC(=O)/C=C/c1ccc(C(C)C)cc1,96.1% (active)
16,COc1ccc2cc(CCl)c(Cl)nc2c1,14.8%
17,CC(Cc1cccs1)N(Cc1ccc(Cl)cc1)C(=O)c1ccncc1 (centres undefined),-3.64%
18,NC(=O)c1sc2nc3c(c(-c4ccccc4)c2c1N)CCC3,-11.8%
19,CC(C)CC(=O)N1CCN(Cc2cccc(Cl)c2)CC1,-12.6%
20,O=C(NCCc1ccccc1)c1ccc2c(c1)N(Cc1ccccc1)CCS2,59.8% (active)
21,N#Cc1c(NC(=O)CCCl)sc2c1CCCCC2,25%
22,Cc1ccc2c(c1)N(C(=O)CCC(=O)N1CCc3ccccc3C1)CCO2,2.26%
23,Cc1cc(C)c2c(Cn3ccnc3)cc(=O)oc2c1,-6.18%
24,CCOC(=O)C1(CCc2ccccc2)CCN(Cc2ccco2)CC1,-2.54%
25,COc1ccc(C2C3=C(OC(C)=O)c4ccccc4C3=Nc3c2c(=O)n(C)c(=O)n3C)cc1 (centres undefined),-4.21% and -6.55%

row,SMILES,inhibition
1,COc1ccc(C(=O)CCC(=O)Nc2ccc(Cl)cc2)cc1,-6.22%
2,CCn1c2ccccc2c2cc(NC(=O)COC(=O)c3ccccc3Br)ccc21,-4.15%
3,N#CCc1ccc(NC(=O)c2ccccc2C(=O)Nc2ccc(CC#N)cc2)cc1,57.5% (active)
4,COc1ccc(CNC(=O)C2CC(c3ccc(C(F)(F)F)cc3)=NO2)cc1 (centres undefined),-4.35%
5,COc1ccccc1OCc1ccc(C(=O)N2CCN(C)CC2)o1,10.1%
6,Cc1cc(F)ccc1NC(=S)NCCc1ccccc1,6.98%
7,Cc1[nH]c2ccccc2c1C(=O)CN1CCCC(C)C1 (centres undefined),-6.74%
8,COc1ccc(N2C(=O)NC(NS(=O)(=O)c3ccc(Cl)cc3)(C(F)(F)F)C2=O)cc1 (centres undefined),-3.26%
9,COc1ccc(-c2nc3c(s2)CCc2onc(-c4ccc(OC)cc4)c2-3)cc1,-4%
10,CN(c1cccc(NC(=O)c2ccc(CN3CCc4ccccc4C3)cc2)c1)S(C)(=O)=O,-12%
11,Cc1ccc(S(=O)(=O)N(C)C)cc1NC(=O)C1Cc2ccccc2CN1C(=O)c1ccco1 (centres undefined),-7.79%
12,COc1ccccc1CN1CC(C(=O)NCCc2cn[nH]c2)CCC1=O (centres undefined),22%
13,CCc1ccc(NC(=O)CCNS(=O)(=O)c2cccs2)cc1,53.4% (active)
14,Cc1ccc(S(=O)(=O)N2CCC(C(=O)NCC3CCCO3)CC2)cc1 (centres undefined),-25.2%
15,Cc1cccc(C(=O)Nc2ccccc2C(=O)NCc2cccnc2)c1,-16.9%
16,CCCc1cc(=O)oc2c(C)c(OCC(=O)N3CCC(C(=O)O)CC3)ccc12,-4.56%
17,Cc1cccc(CS(=O)(=O)c2ncc(Cl)c(C(=O)Nc3ccc(F)cc3)n2)c1,53.3% (active)
18,CN1OC(COC(=O)c2ccc(Cl)cc2)CC1c1ccccc1 (centres undefined),50.7% (active)
19,CCNC(=O)Nc1ccc(S(=O)(=O)Nc2cnc(C)nc2C)cc1,-5.43%
20,O=C(O)CC(c1ccccc1F)N1Cc2ccccc2C1=O (centres undefined),-12%
21,O=C(CNC(=O)[C@@H]1Cc2ccccc2CN1)NC1CCCCC1,-13.1%
22,CCN(C(=O)CSc1nnc(-c2ccncc2)o1)c1ccccc1,-4.1%
23,Cc1ccc(Cn2c(C)c3cnn(CC(=O)NCc4ccccn4)c(=O)c3c2C)cc1,-6.49%
24,Cc1ccc(-n2c(C)cc(/C=N/Nc3ccc([N+](=O)[O-])cn3)c2C)c(C)c1,50.3%
25,Cc1cc2oc(=O)cc(CN3CCN(Cc4ccccc4)CC3)c2cc1C,-3.23%

row,SMILES,inhibition
1,CCOC(=O)N1CCN(S(=O)(=O)N2CCCC(C(=O)NCCCN3CCC(C)CC3)C2)CC1 (centres undefined),-4.12%
2,COC(=O)c1ccc(NC(=O)CSc2nncn2-c2cccnc2)cc1,29.9%
3,CCOC(=O)c1c(C)[nH]c2c1-c1ccccc1C(=O)C2=O,31.2%
4,CCCN(CCC)c1ccc(C(O)c2nnc(-c3ccccc3)o2)cc1 (centres undefined),29.6%
5,COc1cc(NC(=O)C2CC(c3ccccc3O)=NO2)c(OC)cc1Cl (centres undefined),-12.3%
6,Cc1ccccc1OCC(=O)Nc1nnc(S(=O)(=O)N2CCCC2)s1,-10.5%
7,O=C(N/N=C/c1cccc(OCc2ccccc2)c1)c1ccc(Br)o1,46.8% (active)
8,O=S(=O)(NCCc1ccc(Cl)cc1)c1cccs1,10.5%
9,COc1ccccc1-c1nnc(SCC(=O)Nc2ccccc2)o1,22.9%
10,CSc1ccc(/C=C/C(=O)NC23CC4CC(CC(C4)C2)C3)cc1,103% (active)
11,Cc1ccc(CNC(=O)C2CCN(S(=O)(=O)c3ccc4nc5c(c(C(=O)O)c4c3)CC(C)CC5)CC2)cc1 (centres undefined),19.6%
12,Cc1occc1C(=O)Nc1nnc(-c2ccncc2)s1,28.4%
13,O=C(Nc1cccc(Br)c1)c1ccc2snnc2c1,64% (active)
14,CCCCN(CCCC)CCNC(=O)CN1C(=O)COc2ccc(S(=O)(=O)N3CCOCC3)cc21,-2.7%
15,CC1CCN(S(=O)(=O)c2nnc(NC(=O)COc3ccccc3F)s2)CC1,2.6%
16,CCC(C)C(NC(=O)C1CCC(=O)N1C(=O)OCc1ccccc1)C(=O)NC(C(=O)N1CCCC1C(N)=O)C(C)CC (centres undefined),-2.25%
17,Cc1ccccc1CC1(CO)CCCN(C(=O)c2cc(-c3ccccc3)no2)C1 (centres undefined),51%
18,Cc1ccc(OCc2cc(C(=O)N(C)CCc3ccccc3)no2)cc1C,106% (active)
19,CCOC(=O)c1ccc(NC(=O)CCn2c(=O)oc3ccccc32)cc1,-8.48%
20,Cc1ccc(NC(=O)CC(=O)Nc2ccc(C)cc2)cc1,-2.71%
21,CN(c1ccc(O)cc1)c1nc(-c2cccnc2)cs1,64.4% (active)
22,O=C(OCc1ccc(Br)cc1)c1cccc(-c2nnc(-c3ccccc3)o2)c1,31.1%
23,Cc1cc(C)nc(NC(=O)/C=C/c2ccc(Cl)cc2)n1,41.9%
24,COc1ccc(CNC(=O)C(NS(=O)(=O)c2cccc3nsnc23)C(C)C)cc1 (centres undefined),-7.36%
